Measured values taken from PubChem BioAssay (NCI).
“And” between values parts separate entries of the source, which are not always exact repeats. Equal entries are not always repeated. The panel holds about 83,000 compounds, 20% with a hit somewhere; the sample as a whole holds those more often.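 Growth was measured after 48 h exposure to one concentration of compound in 96-well plates. Values under 10 count as active.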 Values without a mark were called inactive. The source made the active and inactive calls.

tested on: HCT-15 colon; assay: NCI-60 one-dose screen, 48 h (100 = growth as untreated, 0 = no growth, -100 = all killed); settings: 10 µM
Protocol: Growth inhibition of the HCT-15 human tumor cell line is measured as a screen for anti-cancer activity. Cells are grown in 96 well plates and exposed to the test compound for 48 hours. Compounds are tested at a single concentration, which is 10^-5 M for most compounds. The reported endpoint is percent growth (GI% or GIPRCNT), where numbers from 0 - 100% represent growth inhibition, and numbers from -100% - 0 represent cell death. For example, a value of 40 represents 60% growth inhibition. A value of 0 means no net growth occurred over the course of the experiment. A value of -40 indicates 40% of cells at the beginning of the experiment died by the end of the experiment. A value of -100 means all cells are dead at the end of the experiment.
NCI-60 Human Tumor Cell Lines Screen was performed using the standard one-dose NCI protocol, which is described in more detail at https://dtp.cancer.gov/discovery_development/nci-60/default.htm.
Compounds with GIPRCNT values below 10 were considered active. Activity score was based on GIPRCNT using the following formula: […]
Score is 0 for GIPRCNT values of 100 or above, 50 for GIPRCNT values of 0, and 100 for GIPRCNT values of -100.

Question: How did the growth turn out when `O=C(O)CCCc1ccc(N(CCCl)CCCl)cc1` was run?
Answer: 86.1% and 95.5%

same assay, conditions: 10 µM unless noted

Question: For `O=S(OO)c1cc(Cl)c(O)c(Cl)c1` (stereo not given), which growth is on record?
Answer: 99.2%

Question: Which growth does the source give for `COC1C(O)CC(OC2CC(Oc3cc4cc5c(c(O)c4c(O)c3C)C(=O)[C@@H](OC3CC(OC4CC(OC6CC(C)(O)C(OC(C)=O)C(C)O6)C(O)C(C)O4)C(O)C(C)O3)[C@H]([C@H](OC)C(=O)[C@@H](O)[C@@H](C)O)C5)OC(C)C2OC(C)=O)OC1C` (stereo not given in full) here?
Answer: 1.5% (active)

Question: `O=C1NC(=O)C(=Cc2ccccc2)C(=O)N1` was tested. Which growth did it give?
Answer: 98.6% and 106%

Question: For `C/C(=N/OC(=O)N(C)C)c1ccc(Cl)c(Cl)c1`, which growth is on record?
Answer: 107%

Question: With `CCCCCCCCCCCCCCCC[n+]1ccccc1` as the compound, how does the growth read?
Answer: 17.1% and 15.2%

Question: How did the growth turn out when `C[C@]12CCc3sc(Nc4ccc(F)cc4F)nc3C1=CC[C@@H]1[C@@H]2CC[C@]2(C)C(=O)CC[C@@H]12` was run?
Answer: 7.76% (active)

Question: With `COC12CC3C4=CCOC5CC(=O)N6c7ccccc7C1(CCN2C4)C6C53` (stereo not given) as the compound, how does the growth read?
Answer: 103%

Question: For `CC[C@H](C)[C@H](NC(=O)[C@H]1CCCCN1C)C(=O)N(C)[C@H](CCc1nc(C(=O)N[C@@H](Cc2ccccc2)C[C@H](C)C(=O)O)cs1)C(C)C`, which growth is on record?
Answer: 27.3%

Question: For `Oc1ccc(O)c(Cl)c1`, which growth is on record?
Answer: 96.4% and 110%

Question: For `Clc1ccc(COC(Cn2ccnc2)c2ccc(Cl)cc2Cl)c(Cl)c1` (stereo not given), which growth is on record?
Answer: 41.9% and 46.2%

Question: Which growth does the source give for `C[N+]1(C)CCCC1c1cccnc1` (stereo not given) here?
Answer: 104%

Question: `C[C@]12CCc3sc(Nc4ccc(O)cc4)nc3C1=CC[C@@H]1[C@@H]2CC[C@]2(C)C(=O)CC[C@@H]12` was tested. Which growth did it give?
Answer: -68% (active)

Question: With `O=C(O)c1cc([N+](=O)[O-])cc([N+](=O)[O-])c1` as the compound, how does the growth read?
Answer: 109%

Question: For `CC(C)c1cccc(C(C)C)c1O`, which growth is on record?
Answer: 99.1% and 107%

Question: For `N#CC(C#N)=C(C#N)C#N`, which growth is on record?
Answer: 97.9%

Question: How did the growth turn out when `N#CCc1ccc(CC#N)cc1` was run?
Answer: 96.5%

Question: With `C/C(=C(\c1ccc(OCCN2CCOCC2)cc1)c1ccc(OC(=O)Cc2ccccc2)cc1)c1ccc(Cl)cc1` as the compound, how does the growth read?
Answer: 91.4%

Question: How did the growth turn out when `CCCn1cc2c3c(cccc31)[C@H]1C[C@@H](C)CN(C)[C@@H]1C2` was run?
Answer: 84.1%

Question: Which growth does the source give for `N#Cc1ccc(Cl)cc1` here?
Answer: 110%

Question: Which growth does the source give for `CN(C)[C@@H]1C(=O)C(C(N)=O)=C(O)[C@@]2(O)C(=O)C3=C(O)c4c(O)ccc(Cl)c4[C@@](C)(O)[C@H]3C[C@@H]12` here?
Answer: 89.6% and 105%

Question: For `COC(=O)C12C3C4C1C1C2C3C41NC(=O)c1csc([C@@H](C[C@H](C(C)C)N(C)C(=O)[C@@H](NC(=O)[C@H]2CCCCN2C)C2CC2)OC(C)=O)n1` (stereo not given in full), which growth is on record?
Answer: 12.6%

Question: `CCCCOC(N)=O` was tested. Which growth did it give?
Answer: 101%

Question: For `CO[C@H]1[C@H](O[C@@H]2C[C@@H]3C/C=C/C(=O)O[C@@H](CO)C[C@H](O)[C@@H]4C[C@H](C)[C@H](C/C=C\C=C\[C@H](C)C[C@H](C2)O3)O4)O[C@@H](C)[C@H](O)[C@H]1O`, which growth is on record?
Answer: 47.4%

Question: For `C/C(=C\c1ccn(-c2ccc(N)cc2F)n1)[C@@H]1C[C@@H]2O[C@]2(C)CCC[C@H](C)[C@H](O)[C@@H](C)C(=O)C(C)(C)[C@@H](O)CC(=O)O1`, which growth is on record?
Answer: 14%

Question: `C[C@]12CC[C@H]3[C@@H](CC=C4c5nc(N)sc5CC[C@@]43C)[C@@H]1CC[C@@H]2O` was tested. Which growth did it give?
Answer: 98.4%

Question: With `COc1cc(C2C3=C(CCCC3=O)N(CCO)c3cc4c(cc32)CCC4)cc(OC)c1OC` (stereo not given) as the compound, how does the growth read?
Answer: 89.2%

Question: Which growth does the source give for `CCC1CCC(=O)O1` (stereo not given) here?
Answer: 98.1% and 105%

Question: For `O=C=Nc1ccc(Br)cc1`, which growth is on record?
Answer: 96.5%

Question: Which growth does the source give for `Oc1cc(Cl)ccc1Oc1ccc(Cl)cc1Cl` here?
Answer: 14.4%

Question: For `Cc1cc(N(CCCl)CCCl)ccc1/C=N\NC(=O)c1cccnc1`, which growth is on record?
Answer: 93% and 85.1%

Question: `O=c1c2ccccc2nc(-c2ccccc2Cl)n1-c1nnc(C(F)(F)F)s1` was tested. Which growth did it give?
Answer: 21.1%

Question: How did the growth turn out when `NC(=O)Oc1cc(OC(N)=O)cc(N(CCCl)CCCl)c1` was run?
Answer: 68.9%

Question: With `C[N+]1(CC#CC[N+]2(C)CCCC2)CCCC1` as the compound, how does the growth read?
Answer: 103%

Question: With `C[C@H](O)CCC(=O)c1ccoc1` as the compound, how does the growth read?
Answer: 110%

Question: Which growth does the source give for `COC(=O)C1=CCCN(C)C1` here?
Answer: 106% and 100%

Question: For `CC[C@H](C)[C@H](NC(=O)C12CC(NC)(C1)C2)C(=O)N(C)[C@H](C[C@@H](OC(C)=O)c1nc(C(=O)N[C@@H](Cc2ccccc2)C[C@H](C)C(=O)OC)cs1)C(C)C`, which growth is on record?
Answer: 18.4%

Question: For `CCC(Br)(CC)C(=O)NC(N)=O`, which growth is on record?
Answer: 103%

Question: How did the growth turn out when `C=CCOC(=O)C(Br)CC` (stereo not given) was run?
Answer: 108%

same assay, conditions: 75 µM

Question: How did the growth turn out when `O=C(O)CCCc1ccc(N(CCCl)CCCl)cc1` was run?
Answer: 46.3%
